Measured values reported in the OligoGym collection.

Biological target: STAP2
Test: pooled miR-30 sensor sort-seq; sequence = guide strand
Conditions: shRNA
Note: reference of the scale not given here.

Q: For TAGAAAGCTCTCATAGTAGTGT, which sensor-assay potency score (higher = more potent) is on record?
A: The sensor-assay potency score (higher = more potent) was 0.706.

Q: TTCCACATCGATCACGTACTTG was tested. Which sensor-assay potency score (higher = more potent) did it give?
A: The sensor-assay potency score (higher = more potent) was -0.479.

Q: How did the sensor-assay potency score (higher = more potent) turn out when TTGAGCTTCTCCACGTGCTGGA was run?
A: The sensor-assay potency score (higher = more potent) was 0.441.

Q: With TAGTTCTCTTCCTGGTTCGGTA as the sequence, how does the sensor-assay potency score (higher = more potent) read?
A: The sensor-assay potency score (higher = more potent) was -0.765.

Q: Which sensor-assay potency score (higher = more potent) does the source give for TTCCACGTAGCCTAGCACCTTC here?
A: Its sensor-assay potency score (higher = more potent) is -0.0469.

Q: Which sensor-assay potency score (higher = more potent) does the source give for TTCTTCTGTAGCTCTGCCGTCA here?
A: The sensor-assay potency score (higher = more potent) was -0.496.

Q: TTCTTCTCTAGAAAGCTCTCAT was tested. Which sensor-assay potency score (higher = more potent) did it give?
A: Its sensor-assay potency score (higher = more potent) is -0.00657.

Q: TACCTTGAACTTGATCTCCTGA was tested. Which sensor-assay potency score (higher = more potent) did it give?
A: Its sensor-assay potency score (higher = more potent) is 0.355.

Biological target: STARD13
Test: as above
Conditions: shRNA

Q: With TTTGTAGTCGGGAACTTTCATC as the sequence, how does the sensor-assay potency score (higher = more potent) read?
A: Its sensor-assay potency score (higher = more potent) is -0.697.

Q: How did the sensor-assay potency score (higher = more potent) turn out when TTGTTCAACGTATTTAGTCGTC was run?
A: The sensor-assay potency score (higher = more potent) was -0.155.

Q: TTGTCATAGATACTGACTCGGC was tested. Which sensor-assay potency score (higher = more potent) did it give?
A: The sensor-assay potency score (higher = more potent) was -0.87.

Q: Which sensor-assay potency score (higher = more potent) does the source give for ATGAACTTTGGAACTGACCATG here?
A: The sensor-assay potency score (higher = more potent) was -1.26.

Q: With TTAGTCGTCTGCAAAGAGGTTC as the sequence, how does the sensor-assay potency score (higher = more potent) read?
A: The sensor-assay potency score (higher = more potent) was -0.341.

Q: How did the sensor-assay potency score (higher = more potent) turn out when TGACCTTTCAGGTCTATCCTGC was run?
A: Its sensor-assay potency score (higher = more potent) is 0.102.

Q: TTGCTGAATACTTTGAGGCAGG was tested. Which sensor-assay potency score (higher = more potent) did it give?
A: Its sensor-assay potency score (higher = more potent) is -0.948.

Q: With TATAACTGAGCGTATTGCGGGA as the sequence, how does the sensor-assay potency score (higher = more potent) read?
A: The sensor-assay potency score (higher = more potent) was -0.462.

Q: TATTTCTTCTGTATGACTCGTG was tested. Which sensor-assay potency score (higher = more potent) did it give?
A: Its sensor-assay potency score (higher = more potent) is 0.941.

Q: With TTGTAGTCTGATCAAATCGCAA as the sequence, how does the sensor-assay potency score (higher = more potent) read?
A: Its sensor-assay potency score (higher = more potent) is -1.15.

Q: For TTGAATTTTAGTCACTAGCTGA, which sensor-assay potency score (higher = more potent) is on record?
A: The sensor-assay potency score (higher = more potent) was -0.1.

Q: How did the sensor-assay potency score (higher = more potent) turn out when TAGTCGGGAACTTTCATCCTCT was run?
A: Its sensor-assay potency score (higher = more potent) is 0.0488.

Biological target: STARD3NL
Test: as above
Conditions: shRNA

Q: With TTCAACTTTACTGTCGACAGGG as the sequence, how does the sensor-assay potency score (higher = more potent) read?
A: Its sensor-assay potency score (higher = more potent) is 0.68.

Q: Which sensor-assay potency score (higher = more potent) does the source give for TTTCTTCTTCTGCTTCTTGAGG here?
A: The sensor-assay potency score (higher = more potent) was -0.759.

Q: TACTTCAATATATTAAGTCTTT was tested. Which sensor-assay potency score (higher = more potent) did it give?
A: The sensor-assay potency score (higher = more potent) was -0.927.

Q: Which sensor-assay potency score (higher = more potent) does the source give for TTGAAATCCAGGAACCACGTCT here?
A: The sensor-assay potency score (higher = more potent) was 0.74.

Q: Which sensor-assay potency score (higher = more potent) does the source give for TTGATTAGGAATACAGCACAAG here?
A: Its sensor-assay potency score (higher = more potent) is -0.839.

Q: How did the sensor-assay potency score (higher = more potent) turn out when TTTAAATCGAAAAACTGCCAGA was run?
A: Its sensor-assay potency score (higher = more potent) is -0.348.

Q: For TAAATAAATCTTTATTAGCTGT, which sensor-assay potency score (higher = more potent) is on record?
A: The sensor-assay potency score (higher = more potent) was -0.476.

Q: Which sensor-assay potency score (higher = more potent) does the source give for TGAAGCATCCTGAACTATCAGG here?
A: Its sensor-assay potency score (higher = more potent) is -0.809.

Q: TATTACAATAAATAAATCTTTA was tested. Which sensor-assay potency score (higher = more potent) did it give?
A: The sensor-assay potency score (higher = more potent) was -1.13.

Q: TTAGCTGTTCAATAAAGCCAGC was tested. Which sensor-assay potency score (higher = more potent) did it give?
A: The sensor-assay potency score (higher = more potent) was -0.902.

Q: How did the sensor-assay potency score (higher = more potent) turn out when TTTAACTCTATTATCCACAGTA was run?
A: Its sensor-assay potency score (higher = more potent) is 0.804.

Q: Which sensor-assay potency score (higher = more potent) does the source give for TTTGCTAGTAAAAAGGCACTGG here?
A: The sensor-assay potency score (higher = more potent) was 0.563.

Biological target: STARD3
Test: as above
Conditions: shRNA

Q: For TTGTTCCACAGCACCATCCTCT, which sensor-assay potency score (higher = more potent) is on record?
A: Its sensor-assay potency score (higher = more potent) is -0.73.

Q: How did the sensor-assay potency score (higher = more potent) turn out when TGTCTTGTTCCACAGCACCATC was run?
A: Its sensor-assay potency score (higher = more potent) is -1.77.

Q: With TTGACAATGAGGAATGCACTGG as the sequence, how does the sensor-assay potency score (higher = more potent) read?
A: Its sensor-assay potency score (higher = more potent) is 0.205.

Q: TAGGACTTTGAAGTCAAGGAAC was tested. Which sensor-assay potency score (higher = more potent) did it give?
A: The sensor-assay potency score (higher = more potent) was -1.37.

Q: For TTCCACAGCACCATCCTCTCGG, which sensor-assay potency score (higher = more potent) is on record?
A: The sensor-assay potency score (higher = more potent) was 0.506.

Q: TTCATTATTCTTCTCAAACTTC was tested. Which sensor-assay potency score (higher = more potent) did it give?
A: Its sensor-assay potency score (higher = more potent) is -0.376.

Q: Which sensor-assay potency score (higher = more potent) does the source give for TTATTCTTCTCAAACTTCCAGT here?
A: The sensor-assay potency score (higher = more potent) was -0.167.

Q: For TTTTCTTCCCAGCAACTTCTTC, which sensor-assay potency score (higher = more potent) is on record?
A: Its sensor-assay potency score (higher = more potent) is -1.04.
